Assay outcomes deposited in PubChem by Buhrlage Lab, Dana-Farber Cancer Institute and Novartis Institutes for BioMedical Research (Cambridge, Mass).
Most compounds without a hit are left out; they make up all but 12% or so of the library.
USP28 block – human USP28 deubiquitinase inhibition | purified USP28, Ub-rhodamine cleavage fluorescence, 30 min | Q96RU2 | inhibition, % at 25 µM | 47,000 compounds, 3% hits
OTUD3 inh – inhibitors of human OTUD3 deubiquitinase | 47,000 compounds, 0.7% hits | Q5T2D3 | inhibition, % at 25 µM | purified OTUD3, Ub-rhodamine fluorescence, 2 h
USP30 block – human USP30 deubiquitinase inhibition | purified USP30, Ub-rhodamine cleavage fluorescence | AID 1645860 | 47,000 compounds, 5.3% hits | inhibition, % at 25 µM
USP17 block – human USP17-like deubiquitinase inhibition; inhibition, % at 50 µM; 47,000 compounds, 6.5% hits; A8MUK1; purified USP17, Ub-rhodamine cleavage fluorescence, 3 h; AID 1645855
Target sequence (A8MUK1 whole entry, looked up): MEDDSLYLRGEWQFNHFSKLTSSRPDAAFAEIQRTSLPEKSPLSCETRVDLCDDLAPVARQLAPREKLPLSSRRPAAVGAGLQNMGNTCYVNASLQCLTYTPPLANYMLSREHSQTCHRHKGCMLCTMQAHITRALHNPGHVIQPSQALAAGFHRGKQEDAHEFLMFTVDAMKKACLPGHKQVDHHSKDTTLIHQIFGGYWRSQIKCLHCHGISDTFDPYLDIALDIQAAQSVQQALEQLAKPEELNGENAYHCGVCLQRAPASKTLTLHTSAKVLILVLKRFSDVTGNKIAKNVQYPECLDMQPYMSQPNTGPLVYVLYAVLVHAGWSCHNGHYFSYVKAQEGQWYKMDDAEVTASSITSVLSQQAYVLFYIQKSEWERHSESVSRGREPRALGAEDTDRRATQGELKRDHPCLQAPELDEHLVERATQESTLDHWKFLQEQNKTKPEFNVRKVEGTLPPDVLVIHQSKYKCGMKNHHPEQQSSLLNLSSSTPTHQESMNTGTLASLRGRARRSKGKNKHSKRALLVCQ
The depositor's hits bear a star; i = inactive; . = not tested or not shown. Rule as the data show it: active = inhibition above about 30%; inactive = the rest.

SMILES | USP28 block | OTUD3 inh | USP30 block | USP17 block
Cc1nc(C(C)C)ncc1C(=O)NCCC1=CCCCC1 | -13.1 | -7.2 | -15.5 | -11.8
CCC(C)NC(=O)Cn1c(=O)n(Cc2ccccc2)c(=O)c2nscc21 (centres undefined) | -0.2 | 4.5 | 8.6 | 3.9
O=C(Cc1ccc(-n2c(=O)c3ccccc3n(CC(=O)Nc3ccc(Cl)cc3Cl)c2=O)cc1)NCc1ccco1 | 10.4 | 2.8 | 16.4 | 21.0
Cc1ccc(C(O)Cn2cc(C(=O)Nc3ccccc3)nn2)cc1 (centres undefined) | 17.9 | 8.5 | 35.0* | 25.3
O=C(Nc1ccccc1)c1nc(-c2cn(Cc3ccc(F)cc3)nn2)no1 | 37.4* | 5.2 | 55.2* | 22.9
COc1ccc(-c2c(C(=O)O)sc3c2NC(=O)CC3c2cc(F)ccc2F)cc1 (centres undefined) | 14.4 | 12.4 | 35.0* | 5.2
Cc1ccc(Cl)cc1NC(=O)Cn1c(=O)n(CCC(=O)NCc2ccco2)c(=O)c2ccccc21 | 15.3 | 15.1 | 32.5* | 15.4
CCn1c(CNc2ccc(C)cc2)nnc1SCC(=O)Nc1ccc(C(=O)OC)cc1 | 42.4* | 1.6 | 8.0 | 24.0
O=C(Nc1ccc(-c2nnc3n2CCCCC3)cc1)c1cc2ccccc2o1 | 34.7* | -14.7 | -1.6 | -2.3
CCc1ccc(-n2c(=O)c3cccnc3n2CC(=O)Nc2cc(C)cc(C)c2)cc1 | -6.9 | 0.7 | -6.8 | 2.1
C=CCNc1ncnc2c1sc1nc(C(C)C)c3c(c12)CC(C)(C)OC3 | . | -1.6 | . | 8.6
COc1cc(NC(=O)Cn2c(=O)n(-c3ccc(CC(=O)NC4CCCC4)cc3)c(=O)c3ccccc32)cc(OC)c1 | 43.8* | 42.7* | 21.0 | 40.7*
Nc1ncnc(SCc2c(Cl)cccc2Cl)n1 | -14.0 | 0.0 | 3.9 | -3.9
Cc1cccc(NC(=O)CCN2C(=O)c3cccnc3Sc3ccccc32)c1C | 5.0 | 5.4 | 14.9 | .
Cc1cc2c(cc(C(=O)N3CCC(C(=O)N4CCC5(CC4)OCCO5)CC3)n2Cc2c(F)cccc2Cl)o1 | -85.6 | -74.1 | -348.9 | -82.6
O=C(CN1CCOCC1)Nc1nc(-c2ccc3c(c2)CCN3C(=O)c2ccccc2F)cs1 | 8.3 | 15.8 | 11.3 | 30.4*
Cc1ccc(C(=O)C(C)OC(=O)c2cc3ccccc3oc2=O)cc1 (centres undefined) | . | 2.0 | . | 47.4*
Cc1ccc(/C=C/C(=O)Cc2ccccc2)cc1 | 18.3 | 22.2 | 30.4* | 40.5*
CCC(Sc1ccc2nnc(-c3ccccn3)n2n1)C(=O)O (centres undefined) | 8.5 | 18.7 | 4.2 | -16.3
CCCc1nc(-c2cc3cccc(C)c3nc2NCC2CCCO2)no1 (centres undefined) | 1.1 | 2.2 | -8.4 | -0.1
CCOC(=O)CSc1cc(CS(=O)c2ccc(Cl)cc2)nc(-c2ccccc2)n1 (centres undefined) | 22.3 | 19.3 | 40.9* | 26.6
Cc1cc(C)cc(NC(=O)CSc2oc(-c3ccco3)nc2S(=O)(=O)c2ccc(F)cc2)c1 | -44.1 | -32.8 | -286.8 | -29.2
NCCNC(=O)N1CCC2(CC1)OC(=O)N(Cc1ccccc1)c1ccccc12 | 34.2* | 5.4 | 4.9 | -7.6
Cc1cc(/C=C(\C#N)c2nc3ccccc3[nH]2)c(C)n1CC(F)(F)F | -233.5 | -202.7 | i | -157.8
Cc1cc(C)n(-c2cccc(C(=O)Nc3ccc4c(c3)CCN4S(C)(=O)=O)c2)n1 | 79.7* | 0.4 | -9.7 | 8.4
SMILES | USP28 block | OTUD3 inh | USP30 block | USP17 block
COc1ccc(Cn2nccc2NC(=O)C(C)Oc2ccc(C)c(C)c2)cc1 (centres undefined) | . | -0.1 | . | 62.8*
CC(Sc1nnc(-c2ccccc2Br)o1)C(=O)Nc1cccc(Cl)c1 (centres undefined) | 22.7 | 22.5 | 43.3* | 22.5
COc1ccc(-c2nn3c(N4CCN(c5ccccn5)CC4)cc(C)nc3c2C)cc1 | . | -5.0 | . | 84.4*
O=C(Nc1cccc(N2CCC(NCc3cnn(-c4cccc(F)c4)c3)CC2)c1)c1ccncc1 | . | 1.5 | . | -3.3
CCOc1cccc(-c2noc(-c3nn(-c4ccccc4)ccc3=O)n2)c1 | 70.0* | 40.2* | 93.2* | 51.9*
Cc1ccc(CS(=O)(=O)c2cn(CC(=O)NCc3ccco3)c3ccccc23)cc1 | 23.6 | 15.5 | 12.2 | 37.0*
O=C(NC1CCN(C(=O)c2ccc(Cl)cc2)CC1)C1CCCCC1 | -1.5 | -3.3 | 2.6 | .
CC(=O)N1CCC(c2cc(-c3cccc(C(=O)O)c3)nc(C)n2)C1 (centres undefined) | -5.1 | -1.9 | 6.5 | 2.0
Cc1ccc(CNC(=O)Cn2cnc(S(=O)(=O)N3CCCCC3)c2)cc1 | -5.0 | -2.4 | -5.2 | -7.1
Cc1ccccc1-c1nnc2sc(COc3ccc(Cl)cc3)nn12 | 52.7* | 36.9* | 80.0* | 68.4*
N#Cc1ccc(N2CCC(C(=O)Nc3nc4ccccc4s3)CC2)nc1 | -35.8 | -30.2 | -164.3 | -43.8
O=C(NCc1ccc(F)cc1)c1ccc(-c2cccs2)cc1 | . | 0.4 | . | 59.0*
Cc1ccc(C(=O)N2C[C@@H]3C[C@H]2C[C@@H]3NS(=O)(=O)c2ccccc2)cn1 | 9.1 | 6.4 | 26.0 | 18.6
Cc1ccc(NC(=O)c2cc(CN3CCCC3)on2)cc1C | 4.8 | -4.6 | -24.3 | .
COc1ccccc1NC(=O)C1CN(c2nc3ccccc3s2)C1 | . | -1.0 | . | 38.4*
CCc1cc2cc3c(cc2nc1SCC(=O)Nc1cccc(C(C)=O)c1)OCO3 | -0.4 | -4.0 | -0.6 | 62.6*
O=C(NC1CC1)c1cc2cccc3c2n1CCS3 | -48.9 | -95.8 | -377.6 | -83.7
Cc1cc(C)c(NC(=O)CSC2=C(C#N)C(c3ccc(C)o3)C3=C(CCCC3=O)N2)c(C)c1 (centres undefined) | 31.4* | 11.2 | 35.4* | 19.2
O=C(COc1ccc(N2CC(C(=O)NCc3ccc4c(c3)OCO4)CC2=O)cc1)Nc1ccc(Cl)cc1 (centres undefined) | 5.1 | 9.7 | 15.4 | 36.1*
O=C1N(c2cccc(C(F)(F)F)c2)C2CS(=O)(=O)CC2N1c1cccc(C(F)(F)F)c1 (centres undefined) | -8.5 | -4.5 | -15.6 | -15.4
O=S(=O)(c1ccc(Cl)cc1)N1CCC2(CC1)NCCN=C2NC1CCCCC1 | 2.5 | 5.5 | 23.0 | 3.4
O=C(c1cc(-c2ccc(Cl)cc2)n[nH]1)N1CCN(c2ccccn2)CC1 | 12.9 | 2.2 | 42.6* | 45.0*
O=C(O)c1cccc(NC(=O)C2c3ccccc3Oc3ccccc32)c1 | 0.3 | -0.4 | -12.3 | -0.6
Cc1cc(NC(=O)/C=C/c2ccc([N+](=O)[O-])cc2)n(-c2ccccc2)n1 | -1.2 | 0.5 | 4.7 | 0.7
CC(=O)Nc1cccc(N2CC(C(=O)NCc3ccc(C)cc3)CC2=O)c1 (centres undefined) | 3.2 | 4.9 | 4.9 | 3.5
COC(=O)c1ccccc1NC(=O)c1ccc(S(=O)(=O)N2CCCC2)cc1 | 4.6 | 3.1 | 42.6* | 15.5
Cc1nc(SCC(=O)Nc2ccc3c(c2)OCO3)c2oc3ccccc3c2n1 | 3.3 | 1.2 | -13.6 | 7.1
COc1ccccc1N(C(=O)Nc1ccccc1)C1=NCCC1 | 45.9* | 7.4 | 14.8 | 11.6
CCOc1ccc(-c2ccc3nnc(SCC(=O)Nc4ccc(F)cc4)n3n2)cc1 | -4.1 | -3.8 | 33.2* | .
